Laboratory results as given in the supplement of paper PMC10127200.
Structures can show the parent of a compound that is named as a salt.

tested on: OVCAR4; assay: Euclidean distance of Cell Painting phenotypic profile (signed KS, 77 features) to DMSO centroid (dimensionless distance); 5 or 10 uM (library dependent); higher = stronger phenotypic change vs DMSO (phenoactivity); details: 48 h
In short: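 At 10 or 5 uM, as set by the library, and 0.1% DMSO final, compounds were applied for 48 h to five cancer lines and one healthy fibroblast line. Stained cells were imaged confocally at 20X in 9 fields per well, and Harmony extracted 77 features scored as signed Kolmogorov-Smirnov statistics against vehicle wells on the same plate. Profiles underwent plate-position correction, correlation weighting and replicate averaging at the top dose. Phenoactivity is the Euclidean distance from each such profile to the median vehicle profile.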

Row | SMILES | Euclidean distance
1 | CCCCC(C)(O)C/C=C/[C@H]1[C@H](O)CC(=O)[C@@H]1CCCCCCC(=O)OC (mixture of isomers) [Misoprostol] | 1.08
2 | NCC(=O)CCC(=O)O [5-Aminolevulinic acid HCl] | 2
3 | Cc1cccc(-c2[nH]ncc2-c2ccc3ncccc3n2)n1 | 0.807
4 | CCOC(=O)[C@H](CCc1ccccc1)N[C@@H](C)C(=O)N1Cc2ccccc2C[C@H]1C(=O)O [Quinapril HCl] | 1.04
5 | CS(=O)(=O)CCNCc1ccc(-c2ccc3ncnc(Nc4ccc(OCc5cccc(F)c5)c(Cl)c4)c3c2)o1 [Lapatinib ditosylate monohydrate] | 3.37
6 | CS(=O)(=O)CCNCc1ccc(-c2ccc3ncnc(Nc4ccc(OCc5cccc(F)c5)c(Cl)c4)c3c2)o1 [Lapatinib] | 3.77
7 | Clc1ccc(COC(Cn2ccnc2)c2ccc(Cl)cc2Cl)cc1 (stereo unspecified) [Econazole] | 0.709
8 | COc1ccc(-c2cc(=O)c3c(O)cc(O[C@@H]4O[C@H](CO[C@@H]5O[C@@H](C)[C@H](O)[C@@H](O)[C@H]5O)[C@@H](O)[C@H](O)[C@H]4O)cc3o2)cc1O [Diosmin] | 0.702
9 | COc1cnc(-n2cnc(C)n2)c2[nH]cc(C(=O)C(=O)N3CCN(C(=O)c4ccccc4)CC3)c12 | 0.969
10 | O=C(NNc1ccccc1)c1ccncc1 | 1.39
11 | CCCc1nc2c(C)cc(-c3nc4ccccc4n3C)cc2n1Cc1ccc(-c2ccccc2C(=O)O)cc1 [Telmisartan] | 1.02
12 | CC/C(=C(\c1ccc(O)cc1)c1ccc(OCCN(C)C)cc1)c1ccccc1 [4-Hydroxytamoxifen] | 2.89
13 | CC(=O)OCC1=C(C(=O)O)N2C(=O)[C@@H](NC(=O)CSC(=NC(C)C)NC(C)C)[C@H]2SC1 [Cefathiamidine] | 1.82
14 | CNCCc1ccccn1 [Betahistine mesylate] | 0.933
15 | CC(C)N(C[C@H]1O[C@@H](n2cnc3c(N)ncnc32)[C@H](O)[C@@H]1O)[C@H]1C[C@@H](CCc2nc3cc(C(C)(C)C)ccc3[nH]2)C1 | 0.955
16 | COc1ccc(OC)c(C(O)CNC(=O)CN)c1 (stereo unspecified) [Midodrine] | 0.78
17 | Cc1ccccc1-c1cc(N2CCN(C)CC2)ncc1N(C)C(=O)C(C)(C)c1cc(C(F)(F)F)cc(C(F)(F)F)c1 [Netupitant] | 1.4
18 | COc1nc(C)cnc1NS(=O)(=O)c1cccnc1-c1ccc(-c2nnco2)cc1 [Zibotentan (ZD4054)] | 0.898
19 | CC(CN1c2ccccc2Sc2ccccc21)N(C)C (stereo unspecified) [Promethazine HCl] | 1.1
20 | Clc1ccc2c(c1)C(N1CCNCC1)=Nc1ccccc1O2 [Amoxapine] | 1.09
21 | CCCc1nn(C)c2c(=O)[nH]c(-c3cc(S(=O)(=O)N4CCN(C)CC4)ccc3OCC)nc12 [Sildenafil] | 1.17
22 | CCN(CC)CCOCCOC(=O)C1(c2ccccc2)CCCC1 [Pentoxyverine Citrate] | 0.939
23 | C=CC(=O)Nc1cccc(Oc2nc(Nc3ccc(N4CCN(C)CC4)cc3)nc3ccsc23)c1 | 3.57
24 | CC(=O)/N=c1/sc(S(N)(=O)=O)nn1C [Methazolamide] | 1.5
25 | Nc1nc(NC2CC2)c2ncn([C@H]3C=C[C@@H](CO)C3)c2n1 [Abacavir sulfate] | 1.74
26 | CN(C)C1CCN(C(=O)c2ccc(NC(=O)Nc3ccc(-c4nc(N5CCOCC5)nc(N5CCOCC5)n4)cc3)cc2)CC1 | 3.62
